# Results from the supplement of paper PMC6555819.
# Columns and labels:
# Experiment in all cases: PBM binding z-score (relative to random genomic background probes); higher = stronger binding; sequences stand for … in GC…GCGATTGACAGCGTAGAATGAAGG
# [1] = system: FXR:RXRa (NR concentration 270 nM, RXRa partner concentration 90 nM)
# Method in brief: (§1)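 Binding z-scores take random background probes as their reference. They come from custom Agilent 4×180K protein-binding microarrays incubated 1 h with ligand-free nuclear receptor dimers, with antibodies against each partner (one per run) detecting binding. Scanned fluorescence was regression-normalized.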
# [2] = system: LXRa:RXRa (NR concentration 270 nM, RXRa partner concentration 90 nM)
# Method in brief: as §1
# [3] = system: LXRa homodimer (NR concentration 270 nM)
# Method in brief: as §1
# [4] = system: LXRb:RXRa (NR concentration 270 nM, RXRa partner concentration 90 nM)
# Method in brief: as §1
# [5] = system: LXRb homodimer (NR concentration 270 nM)
# Method in brief: as §1
# [6] = system: PPARa:RXRa (NR concentration 270 nM, RXRa partner concentration 90 nM)
# Method in brief: as §1
# [7] = system: PPARg:RXRa (NR concentration 180 nM, RXRa partner concentration 90 nM)
# Method in brief: as §1
# [8] = system: PPARg:RXRa 270nM:90nM, anti-RXR (NR concentration 270 nM, RXRa partner concentration 90 nM)
# Method in brief: as §1
# [9] = system: PPARg:RXRa 30nM:10nM, anti-RXR (NR concentration 30 nM, RXRa partner concentration 10 nM)
# Method in brief: as §1
# [10] = system: PPARg:RXRa 90nM:30nM, anti-RXR (NR concentration 90 nM, RXRa partner concentration 30 nM)
# Method in brief: as §1
Sequence,PBM binding z-score [1],PBM binding z-score [2],PBM binding z-score [3],PBM binding z-score [4],PBM binding z-score [5],PBM binding z-score [6],PBM binding z-score [7],PBM binding z-score [8],PBM binding z-score [9],PBM binding z-score [10]
TATATTAGTTGAAGGGCAACCGACGAGTCCGTTT,0.481,0.797,0.861,0.474,1.01,0.509,0.844,1.23,0.993,1.22
CCAGACAGGTGACAAGGTAACTCAGCCTCGATTA,0.0849,0.145,-0.212,-0.039,-0.466,0.6,0.825,0.508,-0.365,0.0365
ATATGTAGGTTAAGGGTGATTCAGGTTGGTTCGC,0.984,1.63,0.808,1.73,0.807,4.98,9.36,8.2,8.53,9.45
CGAACTAGGTCAGTACAGGACAGTGAAGGATGAT,1.58,1.83,-0.0342,0.493,-0.478,3,4.93,4.25,1.71,3.39
CCTGCTAGGTCGATGGTCAGCTAAAGCAGCTCGC,-0.156,-0.179,-0.637,-0.279,-0.599,0.0378,0.232,1.43,-0.649,0.713
CTACCAAGGTGAAAAAGGTCGTTGATTACTATTC,1.22,1.45,0.405,1.86,-0.412,2.61,0.694,1.3,0.297,0.721
CAAGACAGGTGAAAGGTAACTCAGTCTGGTACGC,1.04,1.14,-0.209,0.929,0.289,3.73,5.4,5.94,4.14,6.08
CAAGACAGGTGAGAAGGTAACTCAGCCTCGATTA,0.353,0.452,-0.0734,0.183,0.194,0.791,0.815,0.902,0.302,0.808
CCTATTAGTGGACCATAAGGGCAACCGAAGCTCG,0.107,0.131,0.000985,0.0463,0.134,0.591,0.711,1.08,0.116,0.489
CCAACTGGGCCACGAAAGGTCATTGATTCAGTGA,3.69,5.09,4.15,4.41,0.134,4.75,4.7,4.74,1.7,3.62
CCTTACGGGTCAATCCAGGTTATAGCATCGGAGT,5.24,6.46,0.547,4.05,0.285,4.76,3.53,3.75,1.26,2.54
ACTATTAGTTGACTTAGGGTAACCGATACGACGC,0.985,1.09,1.21,0.679,0.748,0.468,0.907,0.758,0.442,0.705
ACTAGCAGGCCGAGGGTCACTCAAGATTAGTCCG,0.88,1.52,-0.557,1.31,-0.725,2.71,3.61,4.99,2.21,4.78
CGAACTGGGTCATCCAGGACAGTGAATACATTGA,3.3,1.9,0.0995,1.9,-0.478,4.92,7.51,5.92,3.5,5.51
CCTGCTAGGTCAATGGCCAGCTAAAGCAGCTCGC,3.11,2.72,-0.17,1.39,-0.454,2.73,1.84,2.65,0.293,1.8
CATACAGGGTCAGCTAGTCCAGAGTAGGGACGGC,4.47,2.76,-0.017,2.18,0.191,4.2,3.22,2.78,0.664,2.06
CGAACTAGGTGAAGGACAGTGAATCTCCGCACGC,-0.222,-0.234,-0.52,-0.714,-1.01,2.1,3.52,3.2,0.549,2.14
CCTAATGGGCCAAAGGTCATTGATTCCAATGCTC,5.18,5.16,3.94,4.84,1.08,6.03,11.8,9.96,11.9,12.1
TCAGACAGGTGAAGGTCACTCAGGTACGCAGTCG,3.13,3.62,1.36,3.13,0.146,3.72,2.39,3.12,3.84,3.76
TCTTGTAGATCAGCGGGTTAAGAAAGCTGGCCAA,0.495,0.126,-0.31,0.0907,0.392,0.933,-0.329,1.16,2.52,1.99
ATCGAAAGGTCGAAGCTGAGTATACCCACCCGAA,4.55,3.6,0.403,2.6,0.738,4.28,2.17,2.92,0.67,1.94
CGTCCAAGGTCAGAGAGGTCAGTGAGTGCCGAGT,6.29,5.06,3.37,4.79,0.412,5.19,3.71,4.4,0.893,2.59
CCGACTGGGGAAAGGTTACCATAACGCACAGCCA,0.564,1.86,0.0866,1.75,-0.554,2.76,2.69,3.64,1.61,3.26
CCGACTGGGGCAAAGGTTACCTTACTCAGTACGA,1.37,1.71,-0.345,1.98,-1.42,5.37,10.6,9.12,7.96,9.81

Sequence,PBM binding z-score [1],PBM binding z-score [2],PBM binding z-score [3],PBM binding z-score [4],PBM binding z-score [5],PBM binding z-score [6],PBM binding z-score [7],PBM binding z-score [8],PBM binding z-score [9],PBM binding z-score [10]
ACAGACAGGTGCTGAAGGTAACTCAGGCTATCAT,-0.388,-0.633,-0.46,-0.677,-0.731,-0.462,0.398,-0.189,-0.203,-0.342
AGTCAAAGTTCACTAGGTAACGTAGGATTCAGCT,5.02,4.93,3.02,2.92,0.939,4.65,7.24,6.38,3.58,5.79
TCATATAGGTAAATGCTAGGTCAAAGTCCGATCT,1.83,3.8,5.26,2.45,0.769,2.57,1.76,2.81,3.96,3.47
CCTAGCAGGCCAGGGTTACTCAAGCATTTCGCTT,-0.32,0.0268,-0.897,0.041,-1.32,0.412,-0.105,0.539,-0.759,-0.212
GCTTACGGGTCAAAGGTTATACCATGAATAGAAT,7.48,5.87,0.778,5.87,0.759,7.21,11.2,9.29,9.29,10.3
TCTCTGAGGACACGAAGGTCAGAGCTTTCCAGAG,2.1,1.06,0.117,0.798,-0.338,2,0.595,2.08,2.59,2.22
GGAACGAGGGCGAGTTGATAGCAGAGTTTGATGG,-0.328,-0.505,-0.54,-0.523,-0.787,-0.0875,0.373,-0.24,-0.495,-0.42
TCATTTAGGTAAACAGGTGAAAGTCCGTAAGTTA,1.47,1.13,0.719,1.04,0.705,2.37,2.24,3.73,4.42,3.99
AGAATGAGGTTACCAAAGACCAGGGAAACGCTTG,1.97,4.34,-0.091,1.87,-0.385,3.27,2.53,2.62,0.863,1.86
TCTATTAGTTGAAGGGCTACCGACGAGTCCGTTT,0.932,0.924,0.312,0.431,0.511,0.594,-0.151,2.01,3.62,2.96
TCGAGTAGGTTAGTCCGGGCATTCAGCCAACATA,-0.219,0.109,0.0222,-0.106,-1.05,0.14,-0.395,0.281,0.992,0.409
CAAACTAGGTCACAGAGGTCAAAGTCCGTGCGTA,7.61,6.66,7.31,6.24,2.21,6.66,10.2,8.58,6.84,8.64
AGAACGAGGGAACGCTGAGTTGATAGCAGAGTAG,-0.288,-0.46,-0.611,-0.674,-0.803,-0.499,0.464,-0.265,-0.0206,-0.332
GCGACTGGGGCATCAGCAGGTTACCATGACTTAA,-0.337,-0.256,-0.454,0.309,-1.08,0.903,0.918,0.462,-0.743,-0.0721
GCATATAGGTAATACGAGGTGAAAGTCCGATTGT,2.16,2.66,0.407,0.883,-0.463,1.76,1.44,1.38,0.459,0.853
TCTTGTAGATCAAAGGTTAGGAAAGCCGAAGCCT,1.26,1.45,-0.217,1.24,-0.196,4.06,7.63,7.57,7.89,9.05
CTACCAAGATGAACAAGGTCGTTGATTACTATTC,0.828,0.783,0.9,1.49,0.267,1.09,0.228,0.135,-0.0206,0.314
TCAAGTAGGTTAGTCGGGGCATTCAGCCAACATA,0.926,0.645,0.0892,1.03,0.134,1.68,1.07,2.48,3.63,3.14
TCTTGTAGATCAGCAGGTTATGAAAGCTGGCCAA,0.122,0.0807,-0.501,0.444,-0.22,0.665,-0.222,1.29,2.49,1.59
CGAACTAGGTCATCCACGACAGTGAATACATTGA,4.92,2.48,0.634,2.23,0.18,4.92,8.03,6.61,4.01,5.93
TCAGACAGGTGAAGGTAACTGAGGTACGCAGTCG,1.04,1.01,-0.19,0.598,-0.756,1.2,0.727,1.98,3.74,2.96
TCATATAGGAAAACAGGTGAAAGTCCGTAAGTTA,1.22,1.13,0.235,1.11,-0.323,1.44,1.13,2.8,4.43,3.77
CGTCAAAGTTCAACTCAGGTAACGTAAAGCACGC,7.13,6.43,4.59,4.35,1.99,5.08,4.66,5.43,2.08,4.01
TTACCAAGGTGAGGTGAGGTCGTTGATCCAACTC,2.75,1.64,-0.251,1.2,-0.802,2.03,0.585,1.25,0.427,0.705
